From publication PMC5540273 (PLoS ONE, 2017)

Experiments:
Conditions in all cases: concentration: 1 μM, replicates: in singlicate; n = 1
MAP3K15 = system: MAP3K15
MAP3K1 = system: MAP3K1
MAP3K2 = system: MAP3K2
MAP3K3 = system: MAP3K3
MAP3K4 = system: MAP3K4
MAP4K2 = system: MAP4K2
MAP4K3 = system: MAP4K3
MAP4K4 = system: MAP4K4
MAP4K5 = system: MAP4K5
MAPKAPK2 = system: MAPKAPK2
MAPKAPK5 = system: MAPKAPK5
MARK1 = system: MARK1
MARK2 = system: MARK2
MARK3 = system: MARK3
MARK4 = system: MARK4
MAST1 = system: MAST1
MEK1 = system: T1, MEK1
T1 construct: gene MAP2K1

MEK2 = system: T2, MEK2
T2 construct: gene MAP2K2

MEK3 = system: T3, MEK3
T3 construct: gene MAP2K3

MEK4 = system: T4, MEK4
T4 construct: gene MAP2K4
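Further: KINOMEscan kinase panel screen.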

| SMILES | %Inh (MAP3K15) | %Inh (MAP3K1) | %Inh (MAP3K2) | %Inh (MAP3K3) | %Inh (MAP3K4) | %Inh (MAP4K2) | %Inh (MAP4K3) | %Inh (MAP4K4) | %Inh (MAP4K5) | %Inh (MAPKAPK2) | %Inh (MAPKAPK5) | %Inh (MARK1) | %Inh (MARK2) | %Inh (MARK3) | %Inh (MARK4) | %Inh (MAST1) | %Inh (MEK1) | %Inh (MEK2) | %Inh (MEK3) | %Inh (MEK4) |
| --- | --- | --- | --- | --- | --- | --- | --- | --- | --- | --- | --- | --- | --- | --- | --- | --- | --- | --- | --- | --- |
| Cc1ccc(S(=O)(=O)Nc2ccc(Nc3nccc(Nc4cccc5[nH]ncc45)n3)cc2)cc1 [GSK581271] | 0% | 5% | 3% | 0% | 7% | 0% | 34% | 0% | 0% | 0% | 0% | 0% | 0% | 0% | 7% | 7% | 0% | 0% | 0% | 10% |
| Cc1cccc(Nc2nc(N[C@H]3CCNC3)ncc2C(N)=O)c1.Cl [GSK2197149] | 0% | 0% | 88% | 60% | 45% | 88% | 40% | 73% | 33% | 0% | 0% | 0% | 19% | 0% | 4% | 0% | 31% | 31% | 85% | 66% |
| CN(C)S(=O)(=O)c1cc(-c2ccc3nccc(-c4cccc(S(N)(=O)=O)c4)c3c2)cnc1N [GSK1669921] | 23% | 6% | 0% | 0% | 0% | 13% | 5% | 0% | 0% | 19% | 8% | 0% | 0% | 0% | 0% | 0% | 7% | 0% | 0% | 27% |
| COc1cccc(C(=O)Nc2cccc(Oc3ccc4nc(NC(=O)C5CC5)cn4n3)c2)c1 | 0% | 9% | 0% | 24% | 10% | 0% | 69% | 48% | 49% | 0% | 0% | 17% | 0% | 0% | 10% | 0% | 28% | 43% | 15% | 0% |
| C[C@@H](Oc1cc(-n2cnc3cc(-c4ccnc(NCCS(C)(=O)=O)c4)ccc32)sc1C(N)=O)c1ccccc1Cl [GSK907232] | 6% | 92% | 10% | 0% | 35% | 20% | 85% | 21% | 96.3% | 0% | 0% | 11% | 34% | 43% | 20% | 6% | 0% | 0% | 0% | 26% |
| Clc1ccc(-c2nn3ncccc3c2-c2ccnc(Nc3ccc4c(c3)OCCO4)n2)cc1 [GW829116] | 0% | 0% | 7% | 2% | 0% | 0% | 0% | 12% | 0% | 0% | 0% | 0% | 0% | 20% | 0% | 0% | 6% | 27% | 14% | 1% |
| COc1ccc(CNC(=O)NC2CCN(c3ccnc(Nc4ccc(F)cc4)n3)CC2)cc1 [GSK1379788] | 0% | 4% | 0% | 0% | 0% | 0% | 0% | 2% | 0% | 1% | 0% | 0% | 0% | 0% | 0% | 3% | 0% | 9% | 0% | 45% |
| CC(=O)Nc1nc2cnc(Nc3cc(NC(=O)c4cccc(C5(C#N)CC5)c4Cl)ccc3C)nc2s1 | 0% | 0% | 0% | 0% | 10% | 16% | 0% | 17% | 0% | 0% | 0% | 1% | 19% | 0% | 10% | 23% | 0% | 0% | 0% | 5% |
